For 40 molecules, Inhibition results are on record in ChEMBL document CHEMBL1157539, “Thousands of chemical starting points for antimalarial lead identification” (Nature, 2010).

Structures are written as SMILES.

The subject of the first experiment is Plasmodium falciparum. In words: GSK_TCMDC: Inhibition of Plasmodium falciparum Dd2 in whole red blood cells, using parasite LDH activity as an index of growth. Test compounds present at 2uM. The experiment is classed as functional.
In the case of `CN1CCN(CCCN(Cc2csc(-c3ccc(CNCc4ccccc4)cc3)n2)S(=O)(=O)c2ccc(F)cc2)CC1.O=C(O)C(F)(F)F`, the Inhibition is 80%.
Still for that read-out and setting: next, `O=C(Nc1cccc(CN2CCCN(CC3CC3)CC2)c1)c1ccc(-c2ccccc2)cc1.O=C(O)C(F)(F)F`: 5%.
On the same count and under the same terms, next, `Cc1cc(NCCC(=O)NCCOc2ccccc2)nc(NCCc2ccccc2)n1.O=C(O)C(F)(F)F`: 9%.
On the same count and under the same terms, next, `Cc1cccc(C)c1C1CCN(CCCCNC(=O)c2cc3ccccc3[nH]2)CC1`: 18%.
On to `CN(c1ccccc1C(=O)Nc1cc(Cl)ccc1Oc1ccccc1)S(=O)(=O)c1ccccc1`, for which the Inhibition was 42%.
In turn, `Cc1cccc(CN2CCC(Oc3ccc(NC(=O)c4cccs4)cc3Cl)CC2)n1.O=C(O)C(F)(F)F` displayed an Inhibition of 88%.
For `O=C(O)C(F)(F)F.O=S(=O)(NCCN1CCCC1)c1ccc(-c2cccc(CNCc3ccccc3)c2)s1`, the Inhibition amounted to 43%.
Molecule `Cc1ccc(CN2CCN(CC(O)COc3ccc4c(c3)CCC4)CC2)cc1` (stereo not given) registered an Inhibition of 0%.
`Cc1[nH]c(CNCCCNc2cc(=O)c3ccccc3[nH]2)c(Br)c1Br`: the Inhibition is 47%.
Take `COc1ccc(NC(=O)CSc2nc(-c3ccccc3Cl)ns2)cc1`: the Inhibition is given as 75%.
`O=S(=O)(Nc1ccc(CCN2CCC(N3CCCCC3)CC2)cc1)c1ccc2ccccc2c1` came in with an Inhibition of 80%.
`COc1ccc(CNC2CCN(C)CC2)cc1-c1ccc(S(=O)(=O)NCC2CCCO2)s1.O=C(O)C(F)(F)F` (stereo not given) showed an Inhibition of 18%.
Same read-out and setting: for `c1ccc2[nH]c(-c3ccc(-c4ccc(CN5CCN(c6ccncc6)CC5)cc4)s3)nc2c1` the value was 100%.
With `CC(=O)Nc1cccc(-c2cnc(N)c3cc(-c4ccc5c(c4)OCO5)ccc23)c1`, the Inhibition is 93%.
On the same count and under the same terms, for `O=C(O)C(F)(F)F.c1cc(CNCC2CCCO2)cc(-c2csc(-c3nc4ccccc4[nH]3)c2)c1` (stereo not given) the value was 6%; for `O=C(Nc1cccc(-c2nn3ncccc3c2-c2ccnc(Nc3ccccc3)n2)c1)c1c(F)cccc1F`, 96%; for `NCCCNc1ccc(-c2ccc(NC(=O)Nc3cc(C(F)(F)F)ccc3F)cc2)cn1.O=C(O)C(F)(F)F`, 66%.
Regarding `Cc1nc2ccc3ccc(CNc4ccc(C#N)cc4)cc3c2c(=O)[nH]1`, the Inhibition is 56%.
Same read-out and setting: next, `CC(C)c1cc(Oc2c(I)cc(CCNCc3ccccc3)cc2I)ccc1O.Cl`: 54%; `CC1CCCN(C(=O)c2cc(-c3ccccn3)nc3c(Cl)cccc23)C1` (stereo not given): 9%.
Same read-out and setting: for `CN1CCN(CCCN(Cc2cccc(-c3ccc(CNCCc4ccccc4)cc3)c2)C(=O)Nc2ccccc2)CC1.O=C(O)C(F)(F)F` the value was 91%; for `CCOc1ccc2c(=NN=Cc3ccc(F)cc3)cc(C)[nH]c2c1`, 99%; for `Cc1ccc(CN(Cc2ccc(C(=O)N(C)C)cc2)Cc2ccc3c(c2)OCCO3)cc1C`, 87%.
The same measure, in the same setting: for `CC(C)Cn1cc(C2CCN(CCN3CCC(CNC(=O)c4ccc(-c5ccc(C(F)(F)F)cc5)cc4)CC3)CC2)c2ccccc21` the value was 87%.
`CCCCc1ccc(NC(=O)Nc2ccc3c(c2)CCNCC3)cc1.Cl` came in with an Inhibition of 43%.
On to `CCCCCCNC(=O)c1nn(CCN2CCC(N3CCCC3)CC2)cc1-c1ccc(Cl)c(Cl)c1`, for which the Inhibition amounted to 33%.
The same measure, in the same setting: next, `NCCNc1ccnc2cc(Cl)ccc12`: 54%; `Cc1ccc(Cc2c[nH]c(NCCSCc3ccc(CN(C)C)s3)nc2=O)cn1`: 0%; `O=c1cc(NCCCNC(c2ccccc2)c2ccc(Cl)c(Cl)c2)[nH]c2ccccc12` (stereo not given): 94%.
Same read-out and setting: next, `Nc1c(Cl)cc(C(O)CNCCCCCCOCCC=C2CCOCC2)cc1Cl` (stereo not given): 9%.
`Cc1cccc(CNc2nc(C)cc(NCCC(=O)NCc3cccc(F)c3)n2)c1.O=C(O)C(F)(F)F` gave an Inhibition of 13%.
Same read-out and setting: next, `CC1CCN(Cc2c(O)ccc3c(O)c(-c4nc5ccccc5s4)c(=N)oc23)CC1`: 99%; `COc1ccc(C=NN=c2cc(C)[nH]c3ccccc23)cc1OC`: 8%; `C=C(NC(=O)C1CCCCC1)C(=O)OC`: 3%.
Same read-out and setting: for `CC1CCN(Cc2ccc(NC(=O)c3cc4ccc5cccnc5c4[nH]3)cc2)CC1` the value was 93%; for `CCCCN(CCCC)CCCCNc1c2ccccc2nc2ccccc12.Cl`, 100%; for `Cc1cc2nc(-c3ccc(C(=O)NCc4ccc(C(C)(C)C)cc4)cc3)[nH]c2cc1C`, 59%.
Same read-out and setting: next, `CC(C)CNC(=O)c1ccnc(-c2ccc(CNC3Cc4ccccc4C3)cc2)c1.O=C(O)C(F)(F)F`: 29%; `O=C(Cc1cccs1)NC(CCCN1CCC(Oc2cccc(Cl)c2)CC1)c1ccc(Cl)c(Cl)c1` (stereo not given): 70%.
The molecule `CN(C(=O)c1nn(-c2ccccn2)c2nccc(-c3cccs3)c12)C1CCCCC1` came in with an Inhibition of 1%.

The next experiment deals with HepG2. In words: GSK_TCMDC: Percent inhibition of human HepG2 cell line. Test compounds present at 10uM. The experiment is classed as functional.
For the molecule `CN1CCN(CCCN(Cc2csc(-c3ccc(CNCc4ccccc4)cc3)n2)S(=O)(=O)c2ccc(F)cc2)CC1.O=C(O)C(F)(F)F`, the Inhibition stood at 21%.
For the molecule `O=C(Nc1cccc(CN2CCCN(CC3CC3)CC2)c1)c1ccc(-c2ccccc2)cc1.O=C(O)C(F)(F)F`, the Inhibition is given as 15%.
The same measure, in the same setting: next, `Cc1cc(NCCC(=O)NCCOc2ccccc2)nc(NCCc2ccccc2)n1.O=C(O)C(F)(F)F`: 0%; `Cc1cccc(C)c1C1CCN(CCCCNC(=O)c2cc3ccccc3[nH]2)CC1`: 46%.
The same measure, in the same setting: for `CN(c1ccccc1C(=O)Nc1cc(Cl)ccc1Oc1ccccc1)S(=O)(=O)c1ccccc1` the value was 47%.
On the same count and under the same terms, next, `Cc1cccc(CN2CCC(Oc3ccc(NC(=O)c4cccs4)cc3Cl)CC2)n1.O=C(O)C(F)(F)F`: 27%; `O=C(O)C(F)(F)F.O=S(=O)(NCCN1CCCC1)c1ccc(-c2cccc(CNCc3ccccc3)c2)s1`: 44%.
`Cc1ccc(CN2CCN(CC(O)COc3ccc4c(c3)CCC4)CC2)cc1` (stereo not given) showed an Inhibition of 0%.
On the same count and under the same terms, for `Cc1[nH]c(CNCCCNc2cc(=O)c3ccccc3[nH]2)c(Br)c1Br` the value was 0%.
The same measure, in the same setting: next, `COc1ccc(NC(=O)CSc2nc(-c3ccccc3Cl)ns2)cc1`: 11%; `O=S(=O)(Nc1ccc(CCN2CCC(N3CCCCC3)CC2)cc1)c1ccc2ccccc2c1`: 44%; `COc1ccc(CNC2CCN(C)CC2)cc1-c1ccc(S(=O)(=O)NCC2CCCO2)s1.O=C(O)C(F)(F)F` (stereo not given): 18%.
Still for that read-out and setting: for `c1ccc2[nH]c(-c3ccc(-c4ccc(CN5CCN(c6ccncc6)CC5)cc4)s3)nc2c1` the value was 25%; for `CC(=O)Nc1cccc(-c2cnc(N)c3cc(-c4ccc5c(c4)OCO5)ccc23)c1`, 100%; for `O=C(O)C(F)(F)F.c1cc(CNCC2CCCO2)cc(-c2csc(-c3nc4ccccc4[nH]3)c2)c1` (stereo not given), 5%.
Consider `O=C(Nc1cccc(-c2nn3ncccc3c2-c2ccnc(Nc3ccccc3)n2)c1)c1c(F)cccc1F`, for which the Inhibition is reported as 51%.
On the same count and under the same terms, next, `NCCCNc1ccc(-c2ccc(NC(=O)Nc3cc(C(F)(F)F)ccc3F)cc2)cn1.O=C(O)C(F)(F)F`: 0%; `Cc1nc2ccc3ccc(CNc4ccc(C#N)cc4)cc3c2c(=O)[nH]1`: 55%.
Same read-out and setting: for `CC(C)c1cc(Oc2c(I)cc(CCNCc3ccccc3)cc2I)ccc1O.Cl` the value was 42%.
Still for that read-out and setting: next, `CC1CCCN(C(=O)c2cc(-c3ccccn3)nc3c(Cl)cccc23)C1` (stereo not given): 2%.
Molecule `CN1CCN(CCCN(Cc2cccc(-c3ccc(CNCCc4ccccc4)cc3)c2)C(=O)Nc2ccccc2)CC1.O=C(O)C(F)(F)F` gave an Inhibition of 61%.
Still for that read-out and setting: for `CCOc1ccc2c(=NN=Cc3ccc(F)cc3)cc(C)[nH]c2c1` the value was 22%; for `Cc1ccc(CN(Cc2ccc(C(=O)N(C)C)cc2)Cc2ccc3c(c2)OCCO3)cc1C`, 10%.
In turn, `CC(C)Cn1cc(C2CCN(CCN3CCC(CNC(=O)c4ccc(-c5ccc(C(F)(F)F)cc5)cc4)CC3)CC2)c2ccccc21` gave an Inhibition of 100%.
On to `CCCCc1ccc(NC(=O)Nc2ccc3c(c2)CCNCC3)cc1.Cl`, for which the Inhibition is on record as 16%.
The molecule `CCCCCCNC(=O)c1nn(CCN2CCC(N3CCCC3)CC2)cc1-c1ccc(Cl)c(Cl)c1` yielded an Inhibition of 31%.
`NCCNc1ccnc2cc(Cl)ccc12` displayed an Inhibition of 9%.
Still for that read-out and setting: next, `Cc1ccc(Cc2c[nH]c(NCCSCc3ccc(CN(C)C)s3)nc2=O)cn1`: 3%.
`O=c1cc(NCCCNC(c2ccccc2)c2ccc(Cl)c(Cl)c2)[nH]c2ccccc12` (stereo not given) came in with an Inhibition of 13%.
The same measure, in the same setting: next, `Nc1c(Cl)cc(C(O)CNCCCCCCOCCC=C2CCOCC2)cc1Cl` (stereo not given): 7%; `Cc1cccc(CNc2nc(C)cc(NCCC(=O)NCc3cccc(F)c3)n2)c1.O=C(O)C(F)(F)F`: 23%; `CC1CCN(Cc2c(O)ccc3c(O)c(-c4nc5ccccc5s4)c(=N)oc23)CC1`: 2%.
`COc1ccc(C=NN=c2cc(C)[nH]c3ccccc23)cc1OC`: the Inhibition stood at 19%.
For `C=C(NC(=O)C1CCCCC1)C(=O)OC`, the Inhibition is listed as 15%.
The same measure, in the same setting: for `CC1CCN(Cc2ccc(NC(=O)c3cc4ccc5cccnc5c4[nH]3)cc2)CC1` the value was 10%.
For the molecule `CCCCN(CCCC)CCCCNc1c2ccccc2nc2ccccc12.Cl`, the Inhibition is listed as 36%.
On the same count and under the same terms, for `Cc1cc2nc(-c3ccc(C(=O)NCc4ccc(C(C)(C)C)cc4)cc3)[nH]c2cc1C` the value was 3%; for `CC(C)CNC(=O)c1ccnc(-c2ccc(CNC3Cc4ccccc4C3)cc2)c1.O=C(O)C(F)(F)F`, 25%; for `O=C(Cc1cccs1)NC(CCCN1CCC(Oc2cccc(Cl)c2)CC1)c1ccc(Cl)c(Cl)c1` (stereo not given), 39%.
In the case of `CN(C(=O)c1nn(-c2ccccn2)c2nccc(-c3cccs3)c12)C1CCCCC1`, the Inhibition is recorded as 4%.
